Data taken from PubChem BioAssay (NCI).
About 83,000 compounds went through this panel and 20% of them were active in at least one assay; those are over-represented in the sample as a whole.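 Testing used 96-well plates and a 48-hour single-concentration exposure. Example: -40 means 40% of the starting cells died.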 Values without a mark were called inactive. Active and inactive are the calls of the source. The calls were made as follows: active = growth percent below 10; inactive = the rest.

The molecules below were run on MDA-MB-468 breast (assay: NCI-60 one-dose screen, 48 h (100 = growth as untreated, 0 = no growth, -100 = all killed)). Conditions: 10 µM unless noted.
`CCOC(=O)c1c(CN2CCN(C)CC2)nc2ccc(Cl)cc2c1-c1ccccc1` gave a growth of 63.7%.
In the case of `Fc1ccc2nc(-c3nc(-c4ccccc4)n4ccccc34)[nH]c2c1`, the growth is reported as -68.1% (active).
`C=CC1=C(C(=O)O)N2C(=O)[C@@H](NC(=O)/C(=N\O)c3csc(N)n3)[C@H]2SC1` (stereo in doubt) showed a growth of 96.1%.
`CCN(CC)c1ccc2c(c1)OS(=O)(=O)N=C2` gave a growth of 111%.
Molecule `O=C1c2cccc3c(-c4ccc(-c5nc6c7ccccc7c7ccccc7c6[nH]5)cc4)ccc(c23)C(=O)N1CCN1CCNCC1` has a growth of 81.5%.
For `O=c1c(Br)ccc(Br)cc1Br`, the growth was -65.9% (active).
`C=C1CCC[C@]2(C)CCC[C@H](C)[C@@H](OC(C)=O)[C@@H]3OC(=O)C(=C)[C@@H]3C[C@H]1O2` showed a growth of 31.8%.
`Clc1ccc2c(NCCNc3nc(N4CCCC4)nc4ccccc34)ccnc2c1` was tested, and the growth was -49.2% (active).
With `NC(N)=Nc1ccc(Oc2cccc(NC(N)=Nc3ccc(Br)cc3)c2)cn1` the growth was 8.74% (active).
With `CC(C)c1ccc(C(=O)Nc2sc3c(c2C#N)CCC(=O)C3)cc1` the growth was -45.7% (active).
`CC1(C)CC(=O)C2=C(C1)C(c1ccc(Cl)cc1)n1ncc(C#N)c1N2` (stereo unspecified) gave a growth of 105%.
With `CCCCCCCCNC(=O)c1ccc(Cn2c(CCCC)nc3c(N)nc4ccccc4c32)cc1` the growth was -72.6% (active).
`COc1ccc(C2C3=C(COC3=O)N(CCO)c3cc4c(cc32)CCC4)cc1` (stereo unspecified) was tested, and the growth was 7.26% (active).
`CCCn1cnc2c(c1=N)C(c1ccc(Cl)cc1)c1sc3c(C)cccc3c1O2` (stereo unspecified) showed a growth of 30.9%.
With `CC12CCC(/C(=C/NNc3ccc([N+](=O)[O-])cc3[N+](=O)[O-])C1=O)C2(C)C` (stereo unspecified) the growth was 45%.
Work on `O=[N+]([O-])c1ccc(O)cc1Br` yielded a growth of 106%.
With `O=C(CCl)N1c2ccccc2Sc2ccc3ccccc3c21` the growth was -76.1% (active).
Work on `C/C(=C\CCc1ccsc1)CC/C=C(\C)CCCN1CCSCC1` yielded a growth of 50.1%.
`Cc1cc(C)c2c(n1)sc1c(Nc3ccc(Cl)cc3)ncnc12` gave a growth of 19%.
In the case of `COc1cc(/C=C/C(=O)c2ccc(NC(=O)CSc3nnc(-c4cc(OC)c(OC)c(OC)c4)n3-c3ccccc3)cc2)cc(OC)c1OC`, the growth is reported as 9.24% (active).
With `C#CCOc1ccc(/C=N/Nc2nc(-c3ccc(OC)cc3)cs2)cc1` the growth was 45.3%.
For `CCOc1ccc(-n2c(-c3cc(OC)c(OC)c(OC)c3)nnc2-c2ccc(OC)cc2N)cc1`, the growth was 1.83% (active).
`O=C(Nc1cccc(-n2cc(-c3ccncc3)c(-c3ccc(O)c(Cl)c3)n2)c1)Nc1cccc(C(F)(F)F)c1` showed a growth of 18.5%.
Work on `O=c1[nH]c(NCc2nnnn2-c2ccc(Br)cc2)nc2sc3c(c12)CCCC3` yielded a growth of 96.9%.
`CCOC(=O)c1c(C)nc2c(c1N)CC(=O)N2Cc1cc(OC)c(OC)c(OC)c1` was tested, and the growth was -4.22% (active).
Molecule `C=Cc1nn2c(CCC(=O)c3nc4ccccc4[nH]3)nnc2s1` has a growth of 110%.
Molecule `COc1ccc(C/C(C)=C(\c2ccc(O)cc2)c2ccc(OCCCN(C)C)cc2)cc1` has a growth of 86.8%.
Molecule `CCCCN1C(=O)c2cccc3c(-c4ccc5c(c4)ncn5C4CCCCC4)ccc(c23)C1=O` has a growth of 101%.
Molecule `O=C1[C@@H](OS(=O)(=O)CC(F)(F)F)[C@H](c2ccc(F)cn2)N1c1cc2c3ccccc3ccc2c2ccccc12` has a growth of 89.4%.
With `O=C(N/N=C/C=C/c1ccc([N+](=O)[O-])o1)c1cc2ccccc2cc1O` the growth was -65% (active).
For `Cc1cc(C)c2c(n1)sc1c(Nc3ccc(Cl)cc3Cl)ncnc12`, the growth was 16.9%.
`CCOC(=O)C/C(=N\Nc1cc(=O)[nH]c2ccc(Br)cc12)C(=O)OCC` showed a growth of 99.3%.
For `Cc1c(CN(C)C)cc(C(C)C)cc1C(C)C`, the growth was 100%.
In the case of `C=C1C(=O)O[C@H]2[C@H]1CC/C(C(=O)NCCCCCCCCNC(=O)/C1=C/CC[C@@]3(C)O[C@H]3[C@H]3OC(=O)C(=C)[C@@H]3CC1)=C\CC[C@@]1(C)O[C@@H]21`, the growth is reported as 35.7%.
`C=C1c2c(C)nn(-c3ccc(OC)cc3)c2N(C)C23C[C@@H]1C1(C)c4c(C)nn(-c5ccc(OC)cc5)c4N(C)C(C)(C[C@H]12)C3` (stereo partly specified) was tested, and the growth was 31.9%.
With `CC(=O)O[C@H]1CC[C@]2(C)[C@H]3CC=C4[C@@H]5[C@H](C)[C@@H](C)CC[C@]5(C(=O)NCCNCCNCCN)CC[C@@]4(C)[C@]3(C)CC[C@H]2C1(C)C` the growth was 69.2%.
